Where “and” joins values, the source holds several entries; their conditions need not be identical. Identical values can stand only once. In all, about 2,000 compounds went through this assay and about 250 (12%) were called active. What follows is part of a selection rich in actives, with near analogues and random picks from the rest. Unmarked numbers belong to inactive results. Rule as the data show it: active = hERG blockade below about -20% or above about 20%; inactive = in between.
Molecular target: Voltage-gated inwardly rectifying potassium channel KCNH2 (Homo sapiens) (UniProt Q12809)
Sequence (Q12809 whole entry, looked up): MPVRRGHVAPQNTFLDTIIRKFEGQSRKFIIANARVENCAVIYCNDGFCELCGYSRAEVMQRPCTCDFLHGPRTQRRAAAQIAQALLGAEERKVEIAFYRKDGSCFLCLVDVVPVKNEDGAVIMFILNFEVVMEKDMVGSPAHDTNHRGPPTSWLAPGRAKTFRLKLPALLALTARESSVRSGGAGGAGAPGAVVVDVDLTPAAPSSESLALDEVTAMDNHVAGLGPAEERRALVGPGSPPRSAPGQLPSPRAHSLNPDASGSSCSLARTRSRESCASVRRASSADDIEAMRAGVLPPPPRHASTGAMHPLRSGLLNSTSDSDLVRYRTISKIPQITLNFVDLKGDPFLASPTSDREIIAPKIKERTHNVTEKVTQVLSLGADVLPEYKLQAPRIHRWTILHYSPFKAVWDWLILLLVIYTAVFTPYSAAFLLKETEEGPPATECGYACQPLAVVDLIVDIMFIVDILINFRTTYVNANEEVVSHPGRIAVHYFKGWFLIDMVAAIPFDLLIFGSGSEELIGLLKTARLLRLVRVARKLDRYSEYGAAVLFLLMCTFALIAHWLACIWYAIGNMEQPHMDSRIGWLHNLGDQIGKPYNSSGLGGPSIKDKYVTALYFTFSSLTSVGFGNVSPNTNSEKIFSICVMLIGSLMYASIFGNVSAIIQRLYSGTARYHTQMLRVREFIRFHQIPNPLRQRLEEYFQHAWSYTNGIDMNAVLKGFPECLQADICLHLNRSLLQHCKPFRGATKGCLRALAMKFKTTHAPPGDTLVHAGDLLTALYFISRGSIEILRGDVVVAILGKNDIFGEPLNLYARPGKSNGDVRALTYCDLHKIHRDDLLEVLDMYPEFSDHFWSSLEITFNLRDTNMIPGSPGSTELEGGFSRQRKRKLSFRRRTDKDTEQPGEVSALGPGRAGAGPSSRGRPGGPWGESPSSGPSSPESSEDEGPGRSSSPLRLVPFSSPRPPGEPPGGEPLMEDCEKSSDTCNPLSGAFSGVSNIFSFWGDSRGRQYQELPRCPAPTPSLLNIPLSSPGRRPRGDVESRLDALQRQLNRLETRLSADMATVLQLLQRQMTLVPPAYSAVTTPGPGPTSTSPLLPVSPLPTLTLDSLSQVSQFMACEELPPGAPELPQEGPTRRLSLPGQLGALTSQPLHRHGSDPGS
Assay: modulators of KCNH2 ion channel function, cellular (AID 376);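 also: 0% = buffer alone and 100% = reference blocker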
Settings: hERG-expressing cells, channel activity single-concentration screen; concentration not given here

SMILES	hERG blockade
O=C(O)C12CC3(C(=O)O)CC(C(=O)O)(CC(C(=O)O)(C1)C3=O)C2=O	-1.77%
Cc1ccc2nc(NN=Cc3cccc(C)n3)cc(C)c2c1	26.3% (active)
CC(C)CCNc1ncnc2[nH]ncc12	0.816%
CC(=NNS(=O)(=O)c1ccc(C)cc1)P(=O)(O)O	15.5%
NC(CC1=CS(=O)(=O)c2ccc(Cl)cc21)C(=O)O (stereo not drawn)	0.214%
Cc1cc(C(C)(C)C)cc(CNC2CCCCC2)c1O	-1.49%
Cc1nc2sc3c(c2c(=O)[nH]1)CCCC3	-7.98%
O=C(CSC1=NCCN1)Nc1ccccc1	8.84%
O=C(O)C1CC=CCC1C(=O)Nc1cccc(O)c1 (stereo not drawn)	7.36%
CC1CCC2(C(=O)O)CCC3(C)C(=CCC4C5(C)CC(O)C(O)C(C)(CO)C5C(O)CC43C)C2C1C (stereo not drawn)	17.2%
NC(N)=NC(CC(=O)O)c1ccccc1 (stereo not drawn)	10.4%
Nc1ccc(S(=O)(=O)c2ccc(NC(=O)c3cccnc3)cc2)cc1	12.7%
Oc1ccccc1CNCc1ccccc1O	23.5% (active)
NCc1ccc(C(=O)O)cc1	-10.8%
O=Nc1c(O)[nH]c2ccccc12.O=Nc1c(O)[nH]c2ccccc12.[Cu]	0.0535%
Cc1cc(Cl)nc2ccc(Cc3ccc4nc(Cl)cc(C)c4c3)cc12	-16.7%
O=C(O)c1nc(-c2ccccc2)[nH]c1C(=O)O	4.21%
CC(C)(C)c1ccc(OCC(=O)O)c(Cl)c1	-5.3%
C[N+](C)(C)CCCSc1nc2ccccc2[nH]1	6.28%
CN(C)CCCn1c2c3ccccc3ccc2c2oc(=O)c3ccccc3c21	122% (active)
Cc1c(Cl)cc(C(C)(C)C)c(O)c1Cc1c(C)c(Cl)cc(C(C)(C)C)c1O	0.223%

SMILES	hERG blockade
O=C(O)C1(C(=O)O)CCN(S(=O)(=O)c2ccccc2)CC1	-10%
Cc1cc(Cc2cc(C)cc(C(C)(C)C)c2O)c(O)c(Cc2cc(C)cc(C(C)(C)C)c2O)c1	15.5%
FC(F)(F)c1nc2nc(Cl)c(Cl)nc2n1CCCN1CCOCC1	-9.32%
NC1C2C(CC(=O)O)OCC=C3CN4CCC1(C(=O)C(=O)O)C4CC32 (stereo not drawn)	13%
CN(CCC(=O)O)S(=O)(=O)c1ccccc1	-22% (active)
CN(C)Cc1cc(Cl)c(O)c(CN(C)C)c1	1.1%
c1nc(NCCc2cnc[nH]2)c2[nH]cnc2n1	-31% (active)
N=C(N)SCCc1ccccn1	-2.29% and 1.24%
Cc1cc(N2CCCCC2)nc2ccc(Cc3ccc4nc(N5CCCCC5)cc(C)c4c3)cc12	81.4% (active)
CC(=NNC1=NCCN1)c1cn(C2=NCCN2)nc1C	48.8% (active)
O=C1Oc2ccccc2C(=O)C1=CN1C(=O)NC(=Cc2ccccc2O)C1=O	10.5%
N=C(N)SCc1nc(-c2ccc(Cl)cc2)no1	-25.1% (active)
Cc1ccc(N=Nc2ccc(N)cc2C)c(S(N)(=O)=O)c1	23.9% (active)
O=C(O)CCCSc1ccccc1	8.71%
CCN(CC)CCN1C(=O)c2cccc3cc(N)cc(c23)C1=O	-2.82%
c1cc(CNCCN2CCNCC2)ccn1	-17.5%
S=C1SCN(C2CCCCCCCCCCC2)CN1C1CCCCCCCCCCC1	0.139%
CC1(CCC(=O)OC2CCCCC2)OCCO1	-7.92%
O=C(O)C1C(C(=O)Nc2ccc3c(c2)Cc2ccccc2-3)C2(Cl)C(Cl)=C(Cl)C1(Cl)C2(Cl)Cl (stereo not drawn)	10.6%
O=c1[nH]c(=S)[nH]c(-c2ccccc2)c1Cc1c(O)ccc2ccccc12	-0.358%
O=C(O)C(Cc1ccccc1)Cc1ccccc1	-4.1%

SMILES	hERG blockade
O=C(O)C(CCc1ccccn1)c1ccccc1 (stereo not drawn)	5.69%
Cc1cc(C(=O)CSC(=S)SC(C)(C)C)ccc1Cl	8.12%
OCCN(CCO)c1ncnc2nc[nH]c12	9.05%
O=C(O)C1C2CCC(O2)C1C(=O)NCc1cccnc1 (stereo not drawn)	-25.3% (active)
[N-]=[N+]=NC1C(O)C(CO)OC1n1cnc2c(N)ncnc21 (stereo not drawn)	-1.39%
CCN(CC)COC(=S)S	-4.52%
c1ccc2sc(SCN(C3CCCCC3)C3CCCCC3)nc2c1	12.7%
O=CNc1ncn[nH]1	-3.79%
O=C(O)CCc1nc2ccccc2[nH]1	-3.47%
Clc1ccccc1NN(Cc1ccccn1)c1ccccc1Cl	7.97%
CC(CCN)(CCN)[N+](=O)[O-]	-18.2%
O=C(O)CCNCC(=O)O	2.22%
Nc1nc(-c2cc(-c3cccc4ccccc34)nc(N)n2)cc(-c2cccc3ccccc23)n1	3.59%
CN(C)CCC=C1c2ccccc2C=Cc2ccccc21	15.1%
CN1CCCC(C(=O)OCC(=O)C2(O)CCC3C4CCC5=CC(=O)CCC5(C)C4C(O)CC32C)C1 (stereo not drawn)	25.6% (active)
Clc1ccc2c(N3CCC(CCC4CCN(c5ncnc6cc(Cl)ccc56)CC4)CC3)ncnc2c1	-8.41%
Clc1ccccc1C(Nc1ncccn1)Nc1ncccn1	3.73%
O=C(CC1(O)CCCCC1)OC1CCCC1	-2.11%
Cn1c(=O)c2[nH]c(N=NN3CCN(CCO)CC3)nc2n(C)c1=O	0.124%
OC1CC2CCC(C1)N2CCCN1c2ccccc2Sc2ccc(Cl)cc21 (stereo not drawn)	89.8% (active)
C[N+]1(Cc2ccc(Cl)c(Cl)c2)CCCC1c1ccc[n+](Cc2ccc(Cl)c(Cl)c2)c1 (stereo not drawn)	16.1%
